VDR inh: Inhibitors of the vitamin D receptor (VDR): qHTS; Vitamin D3 receptor (Homo sapiens), P11473; VDR-SRC2-3 peptide fluorescence polarization, 2 h; Potency, µM, for inactives: max response, negative = inhibition, actives largely listed as inhibitors; 400,000 tested, 0.93% active; AID 504847, 2011; further: on the % scale 0 is the no-effect control and ±100 the full control effect
Target sequence (P11473 whole entry, looked up): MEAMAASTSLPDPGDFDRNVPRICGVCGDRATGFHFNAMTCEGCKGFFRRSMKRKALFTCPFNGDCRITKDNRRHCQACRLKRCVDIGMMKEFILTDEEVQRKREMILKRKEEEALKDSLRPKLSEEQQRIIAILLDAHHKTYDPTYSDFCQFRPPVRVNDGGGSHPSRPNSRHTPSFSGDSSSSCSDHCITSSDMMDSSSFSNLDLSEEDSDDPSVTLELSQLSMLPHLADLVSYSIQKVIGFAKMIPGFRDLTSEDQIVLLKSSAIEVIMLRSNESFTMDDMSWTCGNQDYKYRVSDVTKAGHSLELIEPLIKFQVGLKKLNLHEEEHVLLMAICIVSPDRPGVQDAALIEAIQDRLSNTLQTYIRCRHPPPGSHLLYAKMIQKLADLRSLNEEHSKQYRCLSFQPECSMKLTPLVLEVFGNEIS
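FP read-out; VDR + SRC2-3 coactivator peptide; 23 nl compound by pintool; 2 h RT incubation; reagents held at 4 deg C, protected from light.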
12-LOX inh: Primary qHTS assay for inhibitors of human arachidonate 12S-lipoxygenase (ALOX12): Round 2. Polyunsaturated fatty acid lipoxygenase ALOX12 (Homo sapiens), P18054. purified 12hLO, xylenol orange hydroperoxide absorbance. Potency, µM (doses to about 108 µM), inactives show top-dose activity change, negative = inhibition, hits mostly inhibitors. 580,000 tested, 1.1% active; further: on the % scale 0 is the no-effect control and ±100 the full control effect
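Purified human 12hLO at 150 nM in 25 mM Hepes, 0.01% Triton X-100, pH 7.0, preincubated 15 min at room temperature with compound. Reaction started with 40 uM arachidonic acid, 30 min at room temperature. Hydroperoxide measured by Fe-xylenol orange, 573/405 nm absorbance ratio.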
Glioma ERSR ind: qHTS for Inducers of the Endoplasmic Reticulum Stress Response (ERSR) in Human Glioma: qHTS; 420,000 tested, 0.02% active; Potency, µM, for the others: at the highest dose activation, most hits filed as activators; AID 602332, 2012; U87-MG GRP78 promoter luciferase reporter, 16 h; further: series mostly up to about 76 µM; % of control where 0% means no effect; nearly all actives have a fitted effect of over 35% in size
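Stably transfected U87-MG glioma cells carrying a GRP78-based luciferase sensor; 16 h compound incubation. Luminescence end-point read 10 min after Bright-Glo addition at room temperature.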
G9a inh: qHTS Assay for Inhibitors of Histone Lysine Methyltransferase G9a; Histone-lysine N-methyltransferase EHMT2 (Homo sapiens), Q96KQ7; G9a H3K9 monomethylation, AlphaScreen, 2 h; Potency, µM (series often up to 102 µM), for the others: at the top dose activity, negative = inhibition, usual class: inhibitors; 350,000 tested, 8.8% active; AID 504332, 2011; further: on the % scale 0 is the no-effect control and ±100 the full control effect; nearly all actives have a fitted effect of over 75% in size
Target sequence (Q96KQ7 913-1193 limits assumed): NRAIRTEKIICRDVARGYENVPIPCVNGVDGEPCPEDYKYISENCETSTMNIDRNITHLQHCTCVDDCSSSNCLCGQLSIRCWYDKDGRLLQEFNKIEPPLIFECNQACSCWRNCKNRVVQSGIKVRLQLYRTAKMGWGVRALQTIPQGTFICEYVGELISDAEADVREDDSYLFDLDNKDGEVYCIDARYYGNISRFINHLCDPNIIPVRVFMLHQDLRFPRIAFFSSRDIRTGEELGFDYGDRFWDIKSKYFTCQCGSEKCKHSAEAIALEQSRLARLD
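Readings reflect AlphaScreen signal from monomethyl-H3K9 antibody detection. HMT at 20 nM; substrate b-H3K9 500 nM; cofactor SAM 20 uM; 2 h RT reaction; compounds tested as titrations in qHTS with 15 min preincubation.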
Sfp inh: qHTS Assay for Inhibitors of Bacillus subtilis Sfp phosphopantetheinyl transferase (PPTase) | Biochemical Sfp PPTase activity, qHTS | Potency, µM, for the others: largest response in the series, negative = inhibition, actives largely listed as inhibitors | 310,000 tested, 3.5% active | AID 1490, 2009;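 further: the enzyme is Sfp with the accession as filed and its product quenches rhodamine fluorescence; 0% = enzyme reaction without inhibitor and -100% = no enzyme wells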
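Step 1, compound plus 15 nM Sfp-PPTase, 15 min, room temperature. Step 2, add rhodamine-CoA (5 uM) and BHQ-2-YbbR (12.5 uM). Step 3, read 525/598 nm fluorescence at 0 and 30 min.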
The depositor's hits bear a star; ? = inconclusive; . = no result shown; ! = a repeat was not active; [ ] = remark or other dose. This excerpt belongs to a sample that is enriched for hits. The call rests on the fitted dose curve; in most records, active means well fitted curve in the direction sought with a large enough effect; inconclusive means small, poorly fitted or top-dose-only effect, or another doubt; inactive means no such curve, though single readings can be large; an effect the other way counts as inactive or inconclusive. Potency means the concentration at half of the fitted maximal effect.

SMILES	VDR inh	12-LOX inh	Glioma ERSR ind	G9a inh	Sfp inh
CCOC(=O)C1=C(C)NC(=S)NC1c1ccco1 (configuration not stated)	?	?	-4.6%	50.1µM*	70.8µM*
Cc1nnc(SCC(=O)N(CC(C)C)c2c(N)n(Cc3ccccc3)c(=O)[nH]c2=O)n1N	0.3%	?	-0.8%	10µM*	.
COC(=O)C1(CO)NC(c2ccc(C)cc2)C2C(=O)N(c3ccccc3)C(=O)C21 (configuration not stated)	-3.8%	70.4%	1.6%	4.0%	19.5%
COc1ccc(C2NC3=NCN(Cc4cccnc4)CN3c3nc4ccccc4n32)cc1OC (configuration not stated)	.	15.3%	.	.	.
Cn1nnnc1NC(=O)c1ccccc1Cl	6.4%	?	1.1%	39.8µM*	-15.6%
CSc1nc(-c2ccco2)nn1C(=O)c1ccco1	-2.7%	143.6%	-4.3%	39.8µM*	?
COc1ccc(C(=O)/C=C2\C(=O)Nc3ccc(Br)cc32)cc1	?	?	-9.5%	.	.
CCOc1cc(C(=S)N2CCCC2)ccc1OCc1ccccc1	14.0%	86.2%	1.4%	1.2%	14.9%
Oc1ccc(/C=N/Nc2nc(N3CCCC3)nc(N3CCCC3)n2)cc1O	-14.3%	-18.2%	1.1%	10µM*	20µM*
O=C1c2cccc(O)c2C(=O)c2c(O)cccc21	?	33.6%	6.1%	7.94µM*	28.2µM*!
COc1ccc(OCc2n[nH]c(=S)n2-c2ccc(C)cc2)cc1	-14.3%	?	-2.9%	?	-22.9%
O=C1C=C(O)c2cccc(O)c2C1=O	-14.4%	35.5µM*	0.2%	-139.2%[59 µM]	-6.0%
CC1(C(=O)CSc2n[nH]c(-c3ccccc3Cl)n2)CCC(=O)O1 (configuration not stated)	.	.	.	10µM*	50.1µM*
CCOc1cc2c(cc1NC(=O)c1ccc(C)c(OC)c1)OC(C)C2 (configuration not stated)	.	61.7%	.	.	.
COc1ccc(OC)c(C2C(C#N)=C(N)Oc3c2c(C)nn3-c2cccc(Cl)c2)c1 (configuration not stated)	-8.4%	?	-0.8%	39.8µM*	-2.1%
Cc1ccc(C)c(NC(=O)CN(C)C(=O)c2cccc(-n3cccc3)c2)c1	-9.0%	-29.8%	-3.0%	39.8µM*	.
Cc1ccccc1N=Nc1c(C)[nH]n(C(N)=S)c1=O	-5.6%	?	7.0%	?	-9.9%
O=C(O)c1cc2ccccc2c2c1C(=O)c1ccccc1-2	.	-3.6%	-1.8%	.	.
CC(=O)Oc1ccc2c(C)c(CC(=O)Nc3ccc4c(c3)OCCO4)c(=O)oc2c1	.	0.5%	.	.	.
COC(=O)[C@@H](N)CS	20µM*!	?	-1.1%	8.91µM*	11.2µM*
CC1(C)Cc2c(sc(NC(=O)c3ccco3)c2C#N)CO1	20.6%	-11.0%	0.9%	-26.6%[59 µM]	?
CC(C)C(O)(C#CCN1CCCC1)c1ccccc1 (configuration not stated)	13.2%	?	-5.5%	25.1µM*	-6.3%
O=C(N/N=C/c1ccc(N2CCCCC2)o1)c1ccccc1	22.4µM*	-20.3%	-9.4%	10µM*	-107.5%
c1ccc2c(-c3nc(-c4ccncc4)no3)cccc2c1	-6.7%	-14.3%	4.4%	29.2%[12.7 µM]	10µM*
CN(C)CCCN(C(=O)COc1ccccc1)c1nc2cc3c(cc2s1)OCO3	-4.1%	158.8%	-3.5%	50.1µM*	-17.7%
SMILES	VDR inh	12-LOX inh	Glioma ERSR ind	G9a inh	Sfp inh
CC(=O)N(C1=C(O)c2ccccc2C(=O)C1=O)C1CCCCC1	-17.7%	?	-3.4%	7.5%[59 µM]	8.5%
Cc1ccc(Sc2c(C)nn(C(=O)c3ccc(Br)cc3)c2C)cc1	15.5%	-6.0%	-1.4%	82.0%[59 µM]	.
COC(=O)[C@@]1(Cc2ccc(F)cc2)[C@H]2c3cc(C(=O)N(C)C)n(Cc4ccccc4)c3C[C@H]2CN1C(=O)c1ccccc1	-7.3%	-5.0%	-3.2%	?	-9.4%
CCOC(=O)c1c(C)[nH]c(C(=O)CSc2nncn2C)c1C	.	-4.6%	.	.	.
Nc1ccc(C(=O)O)c(O)c1	-9.6%	?	1.1%	7.5%[59 µM]	10.8%
Cc1cc(C(=O)CCC(=O)N(C)CC(=O)Nc2c(Cl)cccc2Cl)c(C)s1	1.1%	-12.1%	-3.3%	-30.7%	.
CCCSc1nc2sc3c(c2c(=O)[nH]1)CCN(Cc1ccccc1)C3	-23.8%	.	-3.7%	10µM*	-8.7%
CCN(CC)C(=O)CC(c1ccc(F)cc1)c1ccco1 (configuration not stated)	-23.6%	?	-3.6%	14.1µM*	-27.7%
O=S(=O)(O)c1ccc(O)c2cc(Nc3ccccc3)ccc12	?	31.6µM*	-1.5%	.	.
COc1ccc(CNC(=O)CN(c2ccccc2)S(=O)(=O)N(C)C)cc1	89.1µM*!	0.4%	-3.5%	-13.9%	-4.3%
Cc1ccc(C(=S)N2CCN(Cc3ccccc3)CC2)s1	?	0.0%	-2.9%	17.8µM*	5.01µM*
Cc1c(C(=O)c2ccc(Cl)cc2[N+](=O)[O-])c2ccccn2c1CCC#N	4.5%	-23.9%	-3.0%	11.2µM*	5.5%
NS(=O)(=O)c1ccc(CCNC(=O)c2cccc3ccccc23)cc1	10.7%	5.7%	-1.3%	12.7%	17.9%
CCOc1ccccc1OCC(=O)Nc1ccc(S(=O)(=O)N(C)C)cc1	-5.1%	-25.2%	-3.5%	18.3%[59 µM]	-1.8%
COc1ccc(CNC(=O)COC(=O)c2ccc(OC)c(S(=O)(=O)N3CCCCCC3)c2)cc1	.	7.9%	.	.	.
CCN(C(=O)CSc1nnc(-c2ccc(F)cc2)c2ccccc12)C1CCS(=O)(=O)C1 (configuration not stated)	0.8%	4.6%	-0.4%	35.5µM*	-9.2%
CCOc1ccc(NC(=S)Nc2ccc3nsnc3c2)cc1	79.4µM*	?	4.0%	?	?
Cc1cc(-c2csc(N)n2)c(C)n1C	8.0%	?	-3.6%	10µM*	20µM*
CN=C(c1ccco1)n1c(=S)nc(-c2ccco2)n(C)c1=S	?	-20.4%	-0.6%	8.91µM*	17.8µM*
O=C(NNc1cccc([N+](=O)[O-])c1)/C(=C\c1cccnc1)NC(=O)c1ccccc1	-23.9%	0.0%	0.3%	50.1µM*	-19.0%
Clc1ccccc1CSc1nc(CN2CCOCC2)nc2ccccc12	.	-18.9%	.	.	.
O=C(CN1CCc2ccccc2C1)Nc1cccc(S(=O)(=O)N2CCCC2)c1	0.5%	-15.5%	-2.5%	3.98µM*	?
